# GC-B act: GC-B (human) receptor activation. P20594. activation, % at 10 µM. actives 0.11% (n = 370,000). HEK293-GC-B cells, CNP EC30, cGMP TR-FRET; 0% at EC30 CNP, 100% saturating CNP;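 active = activation at 10 µM reaching about 35% in either raw or pattern-adjusted values, limit read from the data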
# NadD inh: inhibitors of Staphylococcus aureus NadD; purified NadD enzyme, colorimetric absorbance read-out; inhibition, % at 20 µM; actives 0.78% (n = 360,000); AID 602399; in the data active = inhibition above about 26%
# GC-A act: GC-A (human) enzyme activation | P16066 | HEK293 GC-A cells, cGMP TR-FRET, EC30 ANP; 0% at EC30 ANP, 100% saturating ANP | activation, % at 10 µM | actives 0.14% (n = 370,000) | AID 1671463; in the data active = activation above about 40%
# Neddylation inh: inhibitors of human cullin neddylation. P61081+Q13564. TR-FRET cullin neddylation, biochemical. inhibition, % at 25 µM. actives 0.58% (n = 360,000); in the data active = inhibition above about 36%
# NadD conf: NadD (S. aureus) inhibition, single concentration confirmation. AID 624309. purified S. aureus NadD, colorimetric enzyme assay. shares compounds with NadD inh. actives 13% (n = 2,000). inhibition, % at 20 µM; in the data active = inhibition mostly above about 42%, no sharp cut-off; inactive = mostly below about 42%
# * hit, by the source's call; x = no result shown. A selection: hits, their analogues and other compounds. The true share with any hit is near 1.5%.
SMILES,GC-B act,NadD inh,GC-A act,Neddylation inh,others
Cc1cccc(C)c1-n1nnnc1C(c1cccc2ccccc12)N1CCC(n2c(=O)[nH]c3ccccc32)CC1 (stereo not given),9,38*,-1,0,NadD conf=-3
CC(NC(=O)OCc1ccccc1)P(=O)(Oc1ccccc1)Oc1ccccc1 (stereo not given),-6,x,-3,x,
COc1ccc(-c2cc(-c3ccccc3)[n+](C)c(-c3ccccc3)c2)cc1,3,14,7,x,
C=C1[C@@H](C)C2[C@H](Cc3ccccc3)NC(=O)[C@]23[C@H](OC(C)=O)/C=C/[C@@](C)(O)C(=O)[C@@H](C)C/C=C/[C@H]3[C@@H]1O (stereo not given in full),-19,x,-22,x,
CC(C)C(C(=O)NC(C)(C)C)N1C(=O)CN=C(c2ccccc2)c2ccccc21 (stereo not given),-12,x,-5,x,
CCOc1cc(C2C(C#N)=C(N)Oc3c2c(=O)oc2ccccc32)ccc1OC(=O)c1cccs1 (stereo not given),5,31*,2,25,NadD conf=23
O=C1NC(=O)C(=Cc2cn(CCOc3ccc4c(c3)OCO4)c3ccccc23)C(=O)N1,x,43*,x,6,
CC(NC(=O)OCc1ccccc1)[P+](=O)O (stereo not given),1,x,1,x,
Cc1cc(N2CCNC[C@H]2C)ccc1N1CC[C@H](O)C1,-1,x,-2,x,
COc1ccc([C@@H]2C[C@H]3[C@@H](CN2)CON3C)cc1,-2,x,5,x,
C=C1C(=O)C(C)=C2C(=O)N3Cc4[nH]c5ccccc5c4CC3(C(=O)OC)C12 (stereo not given),5,x,6,x,
Cc1ccc(/C=C2\C(=O)NC(=O)N(CCc3ccc(F)cc3)C2=O)o1,10,4,16,-8,
CCOC(=O)CC[C@@H]1CC[C@]2(CCCN(Cc3cccnc3)C2)O1,1,x,2,x,
CNc1ccc2oc(C[C@H]3O[C@@]4(CC[C@H]3C)O[C@H]([C@H](C)C(=O)c3ccc[nH]3)[C@H](C)C[C@H]4C)nc2c1C(=O)O,-12,59*,-27,22,
N#CCC[C@@H]1CC[C@]2(CCCN(Cc3ccccn3)C2)O1,0,x,-1,x,
CCn1c(C)cc(/C=C2\C(=O)NC(=O)N(c3ccccc3C)C2=O)c1C,-2,0,2,-9,
c1ccc(-c2nc3ccccc3nc2-c2ccc(CN3CCC(n4nnc5ccccc54)CC3)cc2)cc1,4,x,0,x,
CC[C@]12CCN(CC3(O)CC3)C(Cc3ccc(O)cc31)C2(C)C,-5,x,-3,x,
COC(=O)c1c(C)n(Cc2ccco2)c2ccc(O)cc12,-8,-3,47*,15,
O=C1NC(=O)C(=Cc2ccc(-c3ccc(S(=O)(=O)N4CCOCC4)cc3)o2)C(=O)N1,4,10,-2,-33,
CC(=O)C1=C(C)OC2=C(C(=O)CCC2)[C@@]12C(=O)N(C)c1ccccc12,0,x,8,x,
O=C1NC(=O)C(=Cc2ccc(-c3ccc(Cl)cc3)o2)C(=O)N1,x,39*,x,-39,
Cc1cc(/C=C2\C(=O)NC(=O)N(c3ccc(Cl)cc3)C2=O)c(C)n1-c1sc2c(c1C#N)CCCC2,-7,47*,4,-41,
CC(=O)c1ccc2c(c1)C1C(Cl)C(Sc3ccccc3[N+](=O)[O-])CC1C(c1ccccc1)N2 (stereo not given),-11,37*,-12,-24,NadD conf=20
C=C(C=O)CC1CC(O)[C@]2(C)OC3CC4OC5C[C@]6(C)O[C@]7(C)CCC8OC9C[C@]%10(C)OC%11C(C)=CC(=O)OC%11CC%10OC9C[C@@H](C)C8OC7CC6O[C@]5(C)C/C=C\C4OC3CC2O1 (stereo not given in full),4,x,-1,x,
SMILES,GC-B act,NadD inh,GC-A act,Neddylation inh,others
CC(=O)c1c(C)n(Cc2ccccc2Cl)c2ccc(O)cc12,10,-5,83*,4,
CC(=O)c1c(C)n(CC2CCCO2)c2ccc(O)cc12 (stereo not given),4,2,3,3,
Cc1cccc(C(C)c2cnc[nH]2)c1C (stereo not given),-3,x,5,x,
Cc1cc(N(CCCl)CCCl)ccc1C=NNC(=O)Cc1cc(=O)oc2cc(O)ccc12,3,73*,-4,x,NadD conf=59*
Cc1cccc2nc(-c3ccccc3)c(-c3ccc(CN4CCC(n5c(=O)[nH]c6ccccc65)CC4)cc3)nc12,3,45*,0,1,NadD conf=26
C=CCN(CC#CCO)Cc1ccc(OC)cc1OC,-7,x,2,x,
Fc1ccc2nc(-c3ccc(CN4CCC(n5nnc6ccccc65)CC4)cc3)c(-c3ccccc3)nc2c1,1,x,7,x,
N#Cc1ccc2nc(-c3ccc(CN4CCC(n5c(=O)[nH]c6ccccc65)CC4)cc3)c(-c3ccccc3)nc2c1,6,43*,5,-4,NadD conf=26
O=C1NC(=O)C(=Cc2ccc(-c3ccc(F)cc3O)o2)C(=O)N1,22,6,57*,-5,
Clc1ccc(C(c2ccc(Cl)cc2)n2cc[n+](CC(OCc3ccc(Cl)cc3Cl)c3ccc(Cl)cc3Cl)c2)cc1 (stereo not given),-14,80*,-32,12,
O=C1CC=C2C3CC4N(CCC45c4cc(O)c(O)cc4N1C25)CC3=CCBr (stereo not given),-7,92*,-5,49*,
Cc1c(C(=O)Nc2ccccc2)c2cc(O)ccc2n1Cc1ccccc1,-3,1,61*,0,
CC(NC(=O)OC1CC2CCC1(C)C2(C)C)P(=O)(Oc1ccccc1)Oc1ccccc1 (stereo not given),-3,x,0,x,
O=S(=O)(c1ccc(Cl)cc1)N1Cc2ccc(Br)cc2-n2nncc2C1,-5,x,-9,x,
N#CC1=C(N)Oc2c(c(=O)oc3ccccc23)C1c1cccnc1 (stereo not given),2,1,-5,12,
COC(=O)C1=C(C(=O)OC)SC2(S1)C(C(=O)OC)=C(C(=O)OC)Sc1c2ssc1=O,65*,1,43*,-42,
Cc1ccc(N2C(=O)NC(=O)/C(=C/c3ccc(-c4ccc(C(=O)O)c(Cl)c4)o3)C2=O)cc1,0,42*,3,2,
CN1C[C@H](O)[C@H]2C[C@@H]1c1ccccc1O2,4,x,1,x,
Cc1ccccc1N1C(=O)NC(=O)/C(=C\c2cnn(-c3ccccc3)c2)C1=O,10,17,45*,-9,
CC(C)(C)NC(=O)C1CN=C(c2ccccc2)c2cc(Cl)ccc2N1C(=O)C1CCC1 (stereo not given),-21,x,-22,x,
CCN(CC)C(=O)Cn1cc(/C=C2\C(=O)NC(=O)N(c3ccccc3F)C2=O)c2ccccc21,16,5,44*,7,
C[n+]1c(-c2ccccc2)cc(CCCCc2cc(-c3ccccc3)[n+](C)c(-c3ccccc3)c2)cc1-c1ccccc1,3,40*,-28,25,NadD conf=43
